The results in this text go back to PubChem BioAssay AID602261 (Sanford-Burnham Center for Chemical Genomics, 2012).

As a reminder, the inhibition is the relative decrease from the control value, in per cent.

Each structure is given as a SMILES string. Screen size: about 360,000 compounds; about 2,400 (0.67%) were called active. What follows is part of a selection rich in actives, with near analogues and random picks from the rest. A number with no mark means an inactive call.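 The calls were made as follows: active = compounds whose normalised, plate-corrected inhibition of enzyme fluorescence in the single-dose primary screen is 50% or more; inactive = the rest.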

For this assay, the target named is Fatty acid synthase (Homo sapiens) (UniProt P49327). The assay can be described thus: inhibition of human FAS-TE enzyme activity – biochemical, fluorescence intensity, uHTS, primary screen (AID 602261).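 Also: 0% = DMSO with enzyme and 100% = substrate without enzyme.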 Conditions: recombinant FAS-TE, OMFH fluorogenic substrate, fluorescence endpoint; at 15 µM; hits give high values.
Sequence of Fatty acid synthase (Homo sapiens) (P49327 whole entry, looked up): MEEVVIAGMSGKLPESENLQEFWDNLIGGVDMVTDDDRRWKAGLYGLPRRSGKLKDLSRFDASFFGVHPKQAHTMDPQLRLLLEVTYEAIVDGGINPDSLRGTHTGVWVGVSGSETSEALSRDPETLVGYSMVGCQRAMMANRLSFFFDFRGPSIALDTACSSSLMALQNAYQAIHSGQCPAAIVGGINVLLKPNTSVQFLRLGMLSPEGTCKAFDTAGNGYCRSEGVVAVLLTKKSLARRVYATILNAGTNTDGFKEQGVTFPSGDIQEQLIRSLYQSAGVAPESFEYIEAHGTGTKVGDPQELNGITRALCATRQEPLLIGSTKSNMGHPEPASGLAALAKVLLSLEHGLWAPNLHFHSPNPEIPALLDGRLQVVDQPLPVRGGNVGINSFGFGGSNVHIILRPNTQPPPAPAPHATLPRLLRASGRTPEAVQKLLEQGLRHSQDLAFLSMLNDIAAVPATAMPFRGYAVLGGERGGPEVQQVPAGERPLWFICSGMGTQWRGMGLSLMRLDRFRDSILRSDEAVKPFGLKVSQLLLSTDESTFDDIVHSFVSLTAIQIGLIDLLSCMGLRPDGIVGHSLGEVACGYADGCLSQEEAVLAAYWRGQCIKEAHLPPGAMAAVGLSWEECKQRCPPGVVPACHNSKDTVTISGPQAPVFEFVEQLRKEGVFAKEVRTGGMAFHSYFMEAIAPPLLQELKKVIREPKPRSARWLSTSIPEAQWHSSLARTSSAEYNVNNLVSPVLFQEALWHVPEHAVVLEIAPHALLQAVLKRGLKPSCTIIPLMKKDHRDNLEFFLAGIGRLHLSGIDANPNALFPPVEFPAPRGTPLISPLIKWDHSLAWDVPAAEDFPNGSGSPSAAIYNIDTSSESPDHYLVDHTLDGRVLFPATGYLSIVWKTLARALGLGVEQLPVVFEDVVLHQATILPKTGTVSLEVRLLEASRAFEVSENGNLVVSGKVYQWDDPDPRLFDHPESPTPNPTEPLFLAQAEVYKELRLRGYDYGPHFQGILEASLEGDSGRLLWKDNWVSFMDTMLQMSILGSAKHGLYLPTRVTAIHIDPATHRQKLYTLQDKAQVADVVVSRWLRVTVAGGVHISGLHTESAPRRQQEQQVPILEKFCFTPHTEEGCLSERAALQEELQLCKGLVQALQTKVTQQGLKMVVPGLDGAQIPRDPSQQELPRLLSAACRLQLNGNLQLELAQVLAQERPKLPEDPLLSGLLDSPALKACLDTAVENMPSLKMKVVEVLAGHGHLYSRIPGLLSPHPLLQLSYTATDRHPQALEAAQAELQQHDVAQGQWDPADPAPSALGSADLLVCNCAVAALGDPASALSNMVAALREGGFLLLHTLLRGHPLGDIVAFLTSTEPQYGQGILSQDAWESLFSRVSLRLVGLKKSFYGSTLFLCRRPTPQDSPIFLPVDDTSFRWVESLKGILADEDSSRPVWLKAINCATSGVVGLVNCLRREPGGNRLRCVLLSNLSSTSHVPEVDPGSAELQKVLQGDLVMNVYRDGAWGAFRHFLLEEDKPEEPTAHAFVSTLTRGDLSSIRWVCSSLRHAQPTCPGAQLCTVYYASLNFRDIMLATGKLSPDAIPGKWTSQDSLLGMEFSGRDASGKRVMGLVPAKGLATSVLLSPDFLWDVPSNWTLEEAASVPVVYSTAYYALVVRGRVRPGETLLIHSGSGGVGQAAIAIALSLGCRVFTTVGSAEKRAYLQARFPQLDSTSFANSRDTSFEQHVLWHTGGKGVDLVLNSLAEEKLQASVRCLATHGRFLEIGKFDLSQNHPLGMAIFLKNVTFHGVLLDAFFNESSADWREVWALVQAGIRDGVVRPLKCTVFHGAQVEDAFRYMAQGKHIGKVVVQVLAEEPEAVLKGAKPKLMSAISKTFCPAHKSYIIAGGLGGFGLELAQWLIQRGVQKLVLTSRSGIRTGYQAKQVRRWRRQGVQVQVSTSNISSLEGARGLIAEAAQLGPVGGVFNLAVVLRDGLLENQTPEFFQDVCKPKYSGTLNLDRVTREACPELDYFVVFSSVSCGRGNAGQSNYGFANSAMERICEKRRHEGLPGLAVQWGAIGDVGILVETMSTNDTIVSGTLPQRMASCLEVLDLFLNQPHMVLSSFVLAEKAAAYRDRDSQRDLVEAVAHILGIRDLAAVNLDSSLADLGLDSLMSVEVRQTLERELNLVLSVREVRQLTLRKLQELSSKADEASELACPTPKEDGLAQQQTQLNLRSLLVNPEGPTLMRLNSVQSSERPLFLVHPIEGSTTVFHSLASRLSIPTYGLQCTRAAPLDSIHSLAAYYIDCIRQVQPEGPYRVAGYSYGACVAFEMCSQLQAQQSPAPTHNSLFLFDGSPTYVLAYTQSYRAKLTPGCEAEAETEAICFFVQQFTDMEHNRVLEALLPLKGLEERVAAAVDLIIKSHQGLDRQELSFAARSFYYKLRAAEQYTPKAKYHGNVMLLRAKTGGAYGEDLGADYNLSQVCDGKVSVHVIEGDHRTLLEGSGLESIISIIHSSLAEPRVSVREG
As to `CCOC(=O)C(C)n1cnc2c(nnn2-c2ccc(F)cc2)c1=O` (stereo unspecified), the inhibition is -7.4%. Take `COc1cccc(N2C(=O)CN(Cc3ccccc3)C2=S)c1`: the inhibition was -0.9%. `COC(=O)c1cc(C(=O)NC(C)C2CC3CCC2C3)cc([N+](=O)[O-])c1` (stereo unspecified): the inhibition was 50.5% (active).

As to `CCOc1ccccc1N(CC(=O)NC1CCCCC1)C(=O)CCCC(=O)Nc1ccccn1`, the inhibition is -7.1%.

Turning to `CC(NC(=O)C1CCC(CNc2c(N3CCOCC3)c(=O)c2=O)CC1)c1ccccc1` (stereo unspecified), the inhibition is 3.6%.

As to `Cc1ccc(S(=O)(=O)/N=C(/NC(=S)Nc2c(C)n(C)n(-c3ccccc3)c2=O)c2ccccc2)cc1`, the inhibition was -4.4%. Take `COc1ccc([N+](=O)[O-])cc1N(CC(O)CN(CC(C)C)CC(C)C)S(=O)(=O)c1ccc(C)cc1` (stereo unspecified): the inhibition is 32.7%. The same measure for `COc1ccc(S(=O)(=O)N2CCOCC2)cc1NC(=O)c1ccc(OCC(C)C)c(OC)c1`: 27.8%; for `O=C(Nc1ccc(OC(F)(F)F)cc1)c1ccc2c(c1)no[n+]2[O-]`: 50.7% (active). As for `Cc1ccc(NC(=O)/C(=C\c2ccccc2)NC(=O)c2ccco2)cc1`, the inhibition is 0%. For the compound `COC1C(CO)OC(n2cnc3c(=S)nc(N)[nH]c32)C1O` (stereo unspecified), the inhibition is -3.8%. With `O=C(NC(Nc1nc2ccc([N+](=O)[O-])cc2s1)(C(F)(F)F)C(F)(F)F)c1ccccc1`, the inhibition is 10.8%. Then `CNC(=O)/C(=C\C=C\c1ccccc1)NC(=O)c1ccc([N+](=O)[O-])cc1`, with 88.8% (active); and `COc1ccccc1C(=O)NC(CCSC)C(=O)NNC(=O)c1ccccc1C` (stereo unspecified), with -1.2%; and `COc1cc(-c2n[nH]c(=S)n2Cc2ccccc2)cc(OC)c1OC`, with -3.4%. The same measure for `O=C(Nc1ccc(S(=O)(=O)N2CCCCCC2)cc1)c1c(F)cccc1F`: 12%; for `C/C(=N/NC(=O)CC(=O)N/N=C(\C)c1ccc([N+](=O)[O-])cc1)c1ccc([N+](=O)[O-])cc1`: 36%. The same measure for `O=C(N1CCCC1)C12CC3CC(C1)CC(C(=O)N1CCCC1)(C3)C2`: -5.3%. On to `O=C(CN1CCCCC1)N1c2ccccc2Sc2ccc(C(F)(F)F)cc21`, for which the inhibition is 11.9%. Regarding `O=C1[C@H]2[C@@H](c3ccc(C(F)(F)F)cc3)N[C@]3(CCCN(Cc4ccc(Br)cc4)C3=O)[C@H]2C(=O)N1Cc1ccccc1`, the inhibition is 41.2%. Regarding `COc1cc(OC)cc(C(=O)NC2CCN(C(=O)N3c4ccccc4Sc4ccccc43)CC2)c1`, the inhibition is 38.7%. `O=C(Nc1ccc(N2C(=O)c3cccc4cccc(c34)C2=O)cc1)c1ccc(N2CCCCC2)c([N+](=O)[O-])c1`: the inhibition was 56.4% (active). Take `COc1cc(/C=C(/NC(=O)c2ccccc2)C(=O)Nc2cccc(O)c2)c([N+](=O)[O-])cc1OC`: the inhibition was -3.8%. Consider `O=S(=O)(NCCCCCCNS(=O)(=O)c1c(F)cccc1F)c1ccc2c(c1)OCCO2`, for which the inhibition was 3.8%. Take `CC(=O)c1c(C)[nH]c(C(=O)N2CCN(S(=O)(=O)c3ccc(F)c(F)c3)CC2)c1C`: the inhibition is -3.9%. On to `O=C(c1[nH]ncc1-c1ccc(Cl)cc1)C1CO1` (stereo unspecified), for which the inhibition is -22%.
